beta cell repl = MIN6 beta-cell proliferation induction | MIN6 cells proliferation, ATPlite luminescence, 48 h; cells starved in 0.2% serum; 100% = growth in 10% serum | proliferation, % at 10 µM | actives 0.29% (n = 330,000);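 active = compounds whose signal lies at least 3.5 SD above the mean of all wells on their plate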;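 also: 0% = DMSO-treated cells in low-serum medium and 100% = 10% serum control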
ALR inh = blocks human ALR sulfhydryl oxidase activity | P55789 | purified ALR, DTT oxidation, H2O2 HRP-luminol luminescence | inhibition, % (concentration not given with the values) | actives 3.8% (n = 290,000);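 active = mean replicate inhibition above about 79%, with every replicate also reaching it, limit read from the data; inconclusive = only one of the two criteria met; inactive = mean below limit and not every replicate reaching it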
Target sequence (P55789 whole entry, looked up): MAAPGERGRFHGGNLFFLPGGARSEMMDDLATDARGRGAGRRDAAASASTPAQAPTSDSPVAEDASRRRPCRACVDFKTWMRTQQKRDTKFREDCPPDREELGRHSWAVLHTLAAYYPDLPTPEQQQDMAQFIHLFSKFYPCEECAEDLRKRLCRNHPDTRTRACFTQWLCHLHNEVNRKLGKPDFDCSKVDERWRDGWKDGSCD
Granule exo inh = lytic granule exocytosis inhibition; TALL-104 LAMP-1 surface exposure, flow cytometry; cells stimulated with thapsigargin and PMA; inhibition, % at 10 µM; actives 0.66% (n = 360,000); AID 651702;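 active = inhibition above about 55%, limit read from the data; inconclusive = no clear call, values can overlap the other calls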
M18AAP inhibitor = blocks P. falciparum M18 aspartyl aminopeptidase | recombinant PfM18AAP, H-Glu-NHMec fluorogenic cleavage | inhibition, % at 7.35 µM | actives 1.2% (n = 290,000) | AID 1822;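 active = inhibition above the campaign mean inhibition over all tested compounds plus 3 SD, cut at about 28% in these data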;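 also: 0% = plate median of test compound wells and 100% = 2 mM ZnCl2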
SMARCA2 act = SMARCA2 function activation, primary screen; activation, % at 9.1 µM; MG213 cells, MMTV-luciferase reporter, dexamethasone, overnight; actives 1% (n = 370,000); in the data active = activation above about 7.8%;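 also: 0% = vehicle wells and 100% = reference activator wells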
GASC-1 inh = blocks human GASC-1 demethylase activity. inhibition, % at 2.35 µM. GST-JMJD2C(1-420) H3K9me3 demethylation, DELFIA europium. Q9H3R0. actives 0.069% (n = 330,000);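 active = more than half of a compound's replicate wells show inhibition beyond 50%, single wells judged on their own value; inconclusive = some, but no more than half, of replicates pass 50% inhibition; inactive = no replicate passes 50% inhibition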;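 also: signal counts dimethyl H3K9 product captured on neutravidin plate; 0% = median of DMSO wells and 100% = 0.3 times that DMSO median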
Target sequence (Q9H3R0 1-420 limits assumed): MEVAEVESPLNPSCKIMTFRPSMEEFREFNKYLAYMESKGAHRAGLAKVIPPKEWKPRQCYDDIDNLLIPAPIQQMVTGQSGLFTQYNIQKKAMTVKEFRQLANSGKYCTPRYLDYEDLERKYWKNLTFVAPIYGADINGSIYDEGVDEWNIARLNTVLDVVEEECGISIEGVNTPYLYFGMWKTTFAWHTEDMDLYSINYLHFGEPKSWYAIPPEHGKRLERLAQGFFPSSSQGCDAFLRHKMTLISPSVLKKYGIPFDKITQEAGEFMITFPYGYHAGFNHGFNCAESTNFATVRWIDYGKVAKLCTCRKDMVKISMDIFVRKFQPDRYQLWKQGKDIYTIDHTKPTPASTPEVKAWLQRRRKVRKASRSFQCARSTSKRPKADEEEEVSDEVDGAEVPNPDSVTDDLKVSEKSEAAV
An asterisk follows results filed as active; ? = inconclusive; / = not tested or not shown. Sampled rows, rich in hits. Any-hit rate of the full collection: about 5.4%.

SMILES | beta cell repl | ALR inh | Granule exo inh | M18AAP inhibitor | SMARCA2 act | GASC-1 inh
COC(=O)c1ccc(COc2cccn3c(N(C)C(=O)CCC4CCCC4)c(C)nc23)cc1 | / | / | 3 | / | -2 | /
C#CCN(C1CC1)S(=O)(=O)c1ccccc1Br | / | / | / | / | 3 | /
Cc1cc(C(=O)CSC(C)c2nc3ccccc3c(=O)[nH]2)c(C)n1C (configuration not stated) | -2 | 99* | 0 | 2 | 3 | 11
Clc1ccc([C@H]2OC[C@@]3(CNCC4CC4)CS[C@H](c4ccc(Cl)cc4)N23)cc1 | / | / | / | / | -4 | /
O=S1(=O)N=C(Nc2ccc(O)cc2)c2ccccc21 | 0 | 99* | -1 | 1 | -3 | 0
C=CCNC(=O)/C(C#N)=C/c1ccccc1OCc1ccc(C(=O)OC)cc1 | -4 | -5 | 5 | 11 | 2 | 13
COc1ccccc1CCC[C@H](CCS(=O)(=O)C(C)C)CC1CCCCC1 | / | / | / | / | -3 | /
Nc1ncnc2c1ncn2[C@@H]1O[C@H](C(=O)NCCCN2CCCC2=O)[C@@H](O)[C@H]1O | / | / | -3 | / | -1 | /
O=C(CSCCc1ccccn1)Nc1ccc(Br)cn1 | -3 | 99* | -1 | -7 | -1 | 10
O=C(OC12CCCN(C1)/C(=C/c1cccnc1)C2)c1ccccc1 (configuration not stated) | / | / | / | / | -6 | /
CCCCN1C(=O)C(CC(=O)NCc2cccc3ccccc23)CC(C(=O)N(C(C)C)C(C)C)=C1C (configuration not stated) | / | / | -12 | / | -4 | /
CC(C)c1ccccc1OCCCCCN1CCOCC1 | 4 | 7 | 12 | / | -4 | -6
O=[N+]([O-])c1ccc(/C=[N+](\[O-])[C@@H]2CCCC[C@@H]2/[N+]([O-])=C/c2ccc([N+](=O)[O-])o2)o1 | -7 | -76 | -4 | 18 | 2 | 89*
CNC(=O)c1c(NC(=O)c2ccc(N3C(=O)CCC3=O)cc2)sc2c1CCCC2 | -4 | 97* | 3 | 4 | -3 | 8
O=C(Nc1cccc(S(=O)(=O)N2CCCCC2)c1)c1ccccc1NS(=O)(=O)c1ccc(F)cc1 | -6 | -2 | 45 | 3 | -7 | 4
COc1ccc(/C(C)=N/N2C(=O)c3ccccc3NC2c2ccc(O)c(OC)c2)cc1 (configuration not stated) | 6 | 99* | 0 | 4 | 2 | 6
CCCN1CCS(=O)(=O)N(Cc2cn(Cc3ccc(C)cc3)nn2)C(C(=O)OC)C1 (configuration not stated) | / | / | / | / | 5 | /
CCOC(=O)CSc1nc2ccc(N)cc2s1 | -5 | 99* | 1 | 6 | -1 | 9
CC1(C)Cc2ccccc2C2=NNC(=O)C2=N1 | -4 | 99* | 0 | 1 | -5 | 19
C=CCN(CC#Cc1ccc(C)cc1)Cc1ccc(OC)cc1OC | / | / | / | / | 0 | /
O=C(CCC1CCCCC1=O)c1ccccc1 (configuration not stated) | -3 | -3 | -3 | 2 | 0 | 4
CC(C)Cn1c(SCc2nnc(-c3cccs3)o2)nc(O)cc1=O | -2 | 98* | 3 | -8 | -1 | -1
C/C(=N\Nc1cccc(Cl)c1)c1ccncc1 | -4 | 99* | 1 | 7 | 0 | -7
COc1cccc(CNS(=O)(=O)c2ccccc2Br)c1 | / | / | / | / | 2 | /
CC(Cl)C(=O)NNc1cccc(Cl)n1 (configuration not stated) | 3 | 97* | 1 | 12 | 0 | -6
SMILES | beta cell repl | ALR inh | Granule exo inh | M18AAP inhibitor | SMARCA2 act | GASC-1 inh
CC(C)c1c(O)nc(SCC(=O)N2CCCCC2)[nH]c1=O | -1 | 53 | -7 | -43 | -3 | 8
O=c1cnnc(N/N=C/c2ccccn2)[nH]1 | -5 | -5 | 1 | 8 | -3 | 1
Cc1c(O)ccc(/C(Cc2ccc3ccccc3n2)=N\O)c1O | -2 | 28 | -1 | 13 | -2 | -8
CC(C)c1ccc(NC2CCCN(C(=O)CC3CCCC3)C2)cc1 (configuration not stated) | -5 | 79* | 13 | 18 | -1 | 14
Cc1cc(C)nc(NCC(O)CNc2ccccc2C)n1 (configuration not stated) | 3 | 98* | -4 | 1 | -2 | -5
O=C(O)c1ccc(COc2c(F)c(F)c(F)c(F)c2F)o1 | 4 | 96* | -1 | 22 | 3 | -4
N#C[C@H](N)[C@H]1O[C@@H](n2ccc(=O)[nH]c2=O)[C@H](O)[C@@H]1O | / | / | / | / | -6 | /
O=[N+]([O-])c1ccc(N/N=C2\CC3CC=CC23)cc1 (configuration not stated) | -1 | 96* | 7 | 9 | 4 | 4
Cc1ccc(NC(=O)Nc2cccs2)cc1 | -5 | 98* | 2 | 11 | 3 | -43
COc1ccc(C[C@H]2c3cc(O)c(OC)cc3CC[N+]2(C)[O-])cc1O (some centres not stated) | -3 | 95* | 21 | / | 2 | -20
COC(=O)[C@H](C(C)C)N1Cc2nnn(CC3CCCCC3)c2-c2ccccc2S1(=O)=O | / | / | / | / | -1 | /
CC1CN(CC(O)COC(c2ccc(Cl)cc2)c2ccc(Cl)cc2)CC(C)O1 (configuration not stated) | -6 | -8 | 1 | 11 | -4 | 1
CCNC(=O)C1(C)CCN(C(=O)CCc2ccccc2)C1 (configuration not stated) | / | / | -3 | / | / | /
OC1=C(O)c2nc3cc(C(F)(F)F)ccc3nc21 | -3 | 98* | 47 | 10 | -7 | -12
CCN(CC)CCCn1c2c(c(SCC(=O)Nc3cccc(C(C)=O)c3)nc1=O)CCC2 | -1 | 99* | -2 | / | 0 | -17
Cn1cccc1C(=O)N1CCN(S(=O)(=O)c2cccc3ccccc23)CC1 | / | / | / | / | 5 | /
CCN1CCN(c2ccc(N=Cc3ccccc3O)cc2)CC1 | -1 | 98* | 4 | -2 | -1 | 1
CCc1ccc(CNc2ccc(O)cc2)cc1 | -3 | 84* | -1 | 26 | / | 6
CCCCc1c(-c2ccccc2OC)ncn1Cc1ccc(OC)c(Cl)c1 | / | / | / | / | -7 | /
Nn1c(SCC(=O)Nc2nc3ccccc3s2)nncc1=O | -1 | 98* | 3 | 6 | -1 | 1
COc1cc(OC)cc(C(=O)Nc2ccc(-n3cnnn3)c(C)c2)c1 | 1 | -1 | -2 | -1 | 7 | 89*
COc1cc(/C=C/c2ccc(O)cc2)cc(OC)c1 | -5 | 80* | -4 | -4 | 3 | 0

Compound activity: PubChem BioAssay, several laboratories
